Assay outcomes (PubChem)
Sampled rows, rich in hits. Any-hit rate of the full collection: about 10%.
L3MBTL1 block – qHTS Assay for the Inhibitors of L3MBTL1 | Lethal(3)malignant brain tumor-like protein 1 (Homo sapiens), Q9Y468 | Potency, µM (doses to about 57.1 µM), for inactives: top-dose activity, negative = inhibition, hits mostly inhibitors | hit rate 0.66% among 230,000 | AlphaScreen L3MBTL1–H3K9me1 peptide binding; note: % is set by controls: 0 for no effect and ±100 for the full control effect; nearly all actives have a fitted effect of over 60% in size
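First, the protein-peptide complex forms for 30 min at room temperature (L3MBTL1 50 nM, biotinylated H3K9me1 peptide 75 nM). Next, compounds are pin-transferred and incubated 30 min. Finally, AlphaScreen beads are added and read after 30 min.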
BAZ2B block – qHTS Assay for Inhibitors of BAZ2B; Bromodomain adjacent to zinc finger domain protein 2B (Homo sapiens), Q9UIF8; Potency, µM (series often up to 114 µM), without a hit: at the highest dose activity change, negative = inhibition, hits mostly inhibitors; hit rate 4.4% among 360,000; AlphaScreen BAZ2B-H3K14Ac peptide displacement; note: % is set by controls: 0 for no effect and ±100 for the full control effect; nearly all actives have a fitted effect of over 60% in size
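In this displacement format the biotinylated H3(5-23) peptide acetylated at Lys14 serves as ligand at 50 nM, with BAZ2B at 50 nM in PBS pH 7.4 containing 0.01% Tween-20. Donor and acceptor beads are 10 ug/mL final.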
HP1b binding inh – HTS for Inhibitors of HP1-beta Chromodomain Interactions with Methylated Histone Tails; Potency, µM (highest dose often 114 µM), for inactives: at the highest dose activity change, negative = inhibition, usual class: inhibitors; AlphaScreen HP1-beta / biotin-H3K9me3 peptide binding; hit rate 0.56% among 390,000; Chromobox protein homolog 1 (Homo sapiens), P83916; note: nearly all actives have a fitted effect of over 70% in size
Target sequence (P83916 whole entry, looked up): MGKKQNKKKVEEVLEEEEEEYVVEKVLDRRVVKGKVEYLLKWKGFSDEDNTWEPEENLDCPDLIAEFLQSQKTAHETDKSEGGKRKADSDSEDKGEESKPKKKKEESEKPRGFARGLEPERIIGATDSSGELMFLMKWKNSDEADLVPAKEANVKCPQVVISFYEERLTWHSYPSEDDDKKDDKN
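Compound inhibition of the preformed complex between 50 nM HP1-beta and 50 nM biotinylated H3K9me3 peptide was read by AlphaScreen. Buffer was PBS pH 7.4 with 0.01% Tween-20. Incubations ran 30 min at room temperature, with 10 ug/mL donor/acceptor beads.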
JMJD2A Tudor – qHTS Assay for Inhibitors of JMJD2A-Tudor Domain; Lysine-specific demethylase 4A (Homo sapiens), O75164; AlphaScreen JMJD2A-Tudor / H3K4me3 peptide binding; Potency, µM (doses to about 114 µM), inactives show top-dose activity change, negative = inhibition, hits mostly inhibitors; hit rate 4.4% among 390,000; note: % is set by controls: 0 for no effect and ±100 for the full control effect; nearly all actives have a fitted effect of over 50% in size
G9a block – qHTS Assay for Inhibitors of Histone Lysine Methyltransferase G9a; Histone-lysine N-methyltransferase EHMT2 (Homo sapiens), Q96KQ7; G9a H3K9 monomethylation, AlphaScreen, 2 h; Potency, µM (highest dose often 102 µM), without a hit: at the top dose activity, negative = inhibition, hits mostly inhibitors; hit rate 8.8% among 350,000; note: % is set by controls: 0 for no effect and ±100 for the full control effect; nearly all actives have a fitted effect of over 75% in size
Target sequence (Q96KQ7 913-1193 limits assumed): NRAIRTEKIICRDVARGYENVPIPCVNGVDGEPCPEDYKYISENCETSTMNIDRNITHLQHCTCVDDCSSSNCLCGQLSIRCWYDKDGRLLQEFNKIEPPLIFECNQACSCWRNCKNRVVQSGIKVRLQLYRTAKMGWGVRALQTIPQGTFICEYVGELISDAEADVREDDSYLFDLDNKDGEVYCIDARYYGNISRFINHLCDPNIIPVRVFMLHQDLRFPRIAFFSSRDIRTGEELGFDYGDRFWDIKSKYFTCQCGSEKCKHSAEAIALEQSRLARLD
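Methyltransferase reactions run at room temperature for 2 h (20 nM enzyme, 500 nM biotin-H3K9 peptide, 20 uM SAM) after a 15 min compound preincubation; product detected by AlphaScreen beads and anti-H3K9me1 antibody.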
GLS inhibitor – qHTS for Inhibitors of Glutaminase (GLS); Glutaminase kidney isoform, mitochondrial (Homo sapiens), O94925; GLS enzymatic activity, qHTS titration; Potency, µM (doses to about 45.5 µM), without a hit: at the top dose activity change, negative = inhibition, usual class: inhibitors; hit rate 0.21% among 410,000; AID 624170, 2012; note: % is set by controls: 0 for no effect and ±100 for the full control effect
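Assay buffer: 45 mM KH2PO4 pH 8.2, 0.02% Tween-20. hKGA acts on L-glutamine (1 mM solution added); product glutamate is reported by an oxidase/peroxidase Amplex Red coupling, with fluorescence taken at baseline and 30 min.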
* hit, by the source's call; ? = inconclusive; · = not tested or not shown; ! = a repeat was not active; [ ] = dose if it differs, or a comment. Calls come from the whole dose curve; as a rule, active = well fitted curve in the direction sought with a large enough effect; inconclusive = small, poorly fitted or top-dose-only effect, or another doubt; inactive = no such curve, though single readings can be large; an effect the other way counts as inactive or inconclusive. Potency is the fitted concentration of half-maximal effect.

SMILES | L3MBTL1 block | BAZ2B block | HP1b binding inh | JMJD2A Tudor | G9a block | GLS inhibitor
O=C(N/N=C/c1ccc(N2CCOCC2)o1)c1cccc(F)c1 | 2% | 2% | -3% | ? | 7.1µM* | -4%
Cc1ccc(NN=C2c3ccccc3-c3ccccc32)cc1 | -4% | ? | ? | 56µM* | 8.9µM* | 0%
Oc1ccc2ccccc2c1/C=N/c1nc2c(s1)CCCC2 | · | -35% | ? | 50µM* | 1.4µM* | -5%
CCn1c(C)cc(/C=C2/SC(=S)NC2=O)c1C | -2% | -37% | 9% | -22% | ? | -2%
O=C(C[n+]1cc(Br)cc2ccccc21)c1ccc(Br)cc1 | -1% | -34% | 5% | ? | 28µM* | 0%
CCc1ccc(-c2[nH]nc3nc(-c4cc(OC)ccc4OC)cc(C(=O)O)c23)cc1 | · | ? | 27% | ? | -29%[59 µM] | 0%
Cc1cccn2c(=O)cc(CSc3nnc(NC(=O)COc4ccc(F)cc4)s3)nc12 | · | -1% | 25%[57 µM] | -3% | 7%[59 µM] | 8%
Cc1ccc2c(c1)c(=O)c(S(=O)(=O)c1ccc(C)c(C)c1)cn2CC(=O)Nc1ccccc1 | · | -3% | 48% | 4% | -2%[59 µM] | -2%
Cc1ccc(C)c(OCC(=O)Nc2ccc(S(=O)(=O)Nc3ccccn3)cc2)c1 | -5% | -5% | -16% | -23%[57.1 µM] | 50µM* | 2%
Cc1cccc(NNC(=O)C2CCC2)c1 | 4% | 1% | 60% | 3% | 32µM* | 17%
O=C(CCCn1c(=S)[nH]c2cc3c(cc2c1=O)OCO3)N1CCN(C2CCCCC2)CC1 | 3% | -27% | 25% | 79µM* | ? | -9%
O=C1NC(=O)C2C1C(c1cccs1)NN2Cc1ccccc1 (stereo unspecified) | 9% | ? | 14% | -28% | 50µM* | -9%
O=c1c2cn[nH]c2[nH]c(=S)n1-c1cccc2ccccc12 | -4% | -8% | 14% | -34% | 50µM* | 22%
S=C(NN=C1C2CC3CC(C2)CC1C3)Nc1ccccc1 | · | ? | ? | 50µM* | ? | 5%
CCOc1ccc(C(=O)NCc2nnnn2-c2ccc(C)c(C)c2)cc1OCC | · | 6% | 28%[57 µM] | -6% | 4%[59 µM] | -1%
Cc1nc2c(-c3ccc(F)cc3)c(C)[nH]n2c(=O)c1Cl | 6% | -2% | 31% | -15% | 50µM* | 14%
CCc1ccc(S(=O)(=O)c2nnn3c2nc(Nc2cccc(C)c2C)c2sccc23)cc1 | · | -9% | 32% | -11% | 3%[59 µM] | 7%
COc1ccc(NC(C)=O)cc1S(=O)(=O)Nc1ccccc1C(=O)NCCc1ccccc1 | · | -25% | 9% | -3% | 3% | 15%
CCC(C)NCCC(=O)Nc1ccc(Cl)c(S(=O)(=O)Nc2ccc(Cl)cc2)c1 (stereo unspecified) | -4% | -22% | -4% | -19% | -41% | 0%
CCOC(=O)CSc1nc2c(sc(=S)n2-c2ccccc2OC)c(=O)n1-c1ccccc1OC | · | -17% | 8% | -16% | -8% | -12%
CN(Cc1ccccc1)C(=O)COC(=O)c1ccc(Br)o1 | 2% | · | 10% | -5% | · | 17%
CC1=C(C(=O)Nc2ccccc2)C(c2cccs2)n2nc(SCc3ccccc3)nc2N1 (stereo unspecified) | · | -1% | 46% | -5% | 3%[59 µM] | -11%
O=C(/C=C/c1ccc(O)c(O)c1)O[C@@H]1C[C@](O)(C(=O)O)C[C@@H](O)[C@H]1O | 8% | -3% | 33% | 18µM*! | 13µM*! | ?
CCN1CCc2nc(SCC(=O)Nc3ccc(OC)cc3)c(C#N)cc2C1 | 2% | -2% | 22% | -13% | ? | -12%
CCOc1ccccc1C1C(C#N)=C(N)Oc2cc(C)n(Cc3ccccn3)c(=O)c21 (stereo unspecified) | 4% | 1% | 31% | -8% | 50µM* | 28%
Cc1ccc2c(c1)c1c3n2CCN(C(=O)CCl)C3CCC1 (stereo unspecified) | -5% | 56µM* | -7% | ? | ? | 9%
CCN1C(=O)/C(=C\N(C)C)NC1=S | 3% | -6% | 36% | -20% | -5%[59 µM] | 29%
COc1ccc(CNc2ncc(-c3ccc(Cl)cc3)n2C)c(OC)c1OC | -7% | ? | ? | 25µM* | 71µM* | 2%
